RORgamma inh = ROR gamma (mouse) transcription inhibition; P51450; Drosophila S2 Gal4-RORgamma UAS-luciferase reporter, 20 h; Potency, µM (doses to about 53.6 µM), actives largely listed as inhibitors; 310,000 compounds, 5.4% hits; AID 2551; further: nearly all actives have a fitted effect of over 60% in size
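In this cell-based reporter format, copper sulfate (700 uM final) drives Gal4–ROR gamma fusion expression from a metallothionein promoter in Drosophila Schneider cells; compounds preincubated 1 hr, reporter read after 20 hr at ambient temperature.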
TDP1 cell CPT = growth inhibition of DT40 Tdp1-/-;hTDP1 cells with camptothecin (screen for TDP1 inhibitors). chicken DT40 Tdp1-/-;hTDP1 cells + 20 nM CPT, ATP luminescence, 48 h. 420,000 compounds, 12% hits. AID 686979. Potency, µM (series often up to 46.2 µM), hits mostly inhibitors; further: nearly all actives have a fitted effect of over 55% in size
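Chicken DT40 Tdp1-/- cells stably complemented with human TDP1 were seeded at 400 cells/well in medium containing 20 nM camptothecin, exposed to pin-transferred compounds, and grown at 37 °C for at least 48 hr. Viability was read as ATP luminescence.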
VP16 counter = Gal4-VP16 reporter inhibition counter-screen | Drosophila S2 Gal4-VP16 UAS-luciferase, luminescence, 20 h | Potency, µM (doses to about 53.6 µM), hits mostly inhibitors | 310,000 compounds, 3.5% hits | AID 2546;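 further: Gal4-VP16 expression switched on by copper sulfate through the metallothionein promoter; nearly all actives have a fitted effect of over 50% in size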
TDP1 cell noCPT = qHTS for Inhibitors of human tyrosyl-DNA phosphodiesterase 1 (TDP1): qHTS in cells in absence of CPT | AID 686978, 2013 | 420,000 compounds, 15% hits | Potency, µM (titrated, usually from 46.2 µM), hits mostly inhibitors | DT40 Tdp1-/- hTDP1 cells, no CPT, ATP luminescence, 48 h; further: nearly all actives have a fitted effect of over 55% in size
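Readout: luminescence from CellTiter-Glo after 30 min in the dark at RT. Cells: DT40 Tdp1-/- with stable hTDP1, 400/well. Exposure: compounds alone, ≥48 hr, 37 °C.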
TDP1 block = blocks human tyrosyl-DNA phosphodiesterase 1. Potency, µM (titrated, usually from 130 µM), hits mostly inhibitors. 350,000 compounds, 0.28% hits. recombinant TDP1, AlphaScreen DNA substrate cleavage. Q9NUW8; further: nearly all actives have a fitted effect of over 40% in size
Target sequence (Q9NUW8 whole entry, looked up): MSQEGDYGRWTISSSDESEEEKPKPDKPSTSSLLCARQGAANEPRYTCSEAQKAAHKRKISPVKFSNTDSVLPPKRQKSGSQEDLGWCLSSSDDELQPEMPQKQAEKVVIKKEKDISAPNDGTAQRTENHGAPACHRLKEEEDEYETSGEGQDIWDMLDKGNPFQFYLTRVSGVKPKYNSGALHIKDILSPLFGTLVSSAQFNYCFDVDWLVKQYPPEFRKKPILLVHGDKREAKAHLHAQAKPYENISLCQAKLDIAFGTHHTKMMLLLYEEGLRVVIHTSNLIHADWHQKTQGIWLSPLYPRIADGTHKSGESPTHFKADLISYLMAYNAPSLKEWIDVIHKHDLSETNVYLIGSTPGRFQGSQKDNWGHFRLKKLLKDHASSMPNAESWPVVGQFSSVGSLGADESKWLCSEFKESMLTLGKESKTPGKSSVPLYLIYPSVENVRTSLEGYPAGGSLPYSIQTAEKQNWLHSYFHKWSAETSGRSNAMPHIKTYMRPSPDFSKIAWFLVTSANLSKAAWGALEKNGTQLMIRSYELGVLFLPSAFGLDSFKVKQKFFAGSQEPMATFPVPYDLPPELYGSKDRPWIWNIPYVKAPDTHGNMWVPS
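Recombinant E. coli-expressed Tdp1 (1 nM) preincubated with compound 15 min at RT, then 5'-biotin/3'-phosphotyrosine-FITC DNA substrate (15 nM) added for 5 min. AlphaScreen beads (10 ug/ml) added, 10 min RT; tyrosine-FITC cleavage read as signal loss.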
A number is an active result; . = inactive; ? = inconclusive; / = no result shown; [ ] = another dose, or the depositor's remark. Rows were chosen to be rich in hits. Some 19% of all compounds tested hit in one or more screens of this group. The call rests on the fitted dose curve; in most records, active means well fitted curve in the direction sought with a large enough effect; inconclusive means small, poorly fitted or top-dose-only effect, or another doubt; inactive means no such curve, though single readings can be large; an effect the other way counts as inactive or inconclusive.

SMILES	RORgamma inh	TDP1 cell CPT	VP16 counter	TDP1 cell noCPT	TDP1 block
CCCCn1c(=O)[nH]c(=O)c2c1nc(-c1ccc(OCCC)c(OCC)c1)n2CCOC	.	.	.	?	.
CN(CC(=O)Nc1c(Cl)cccc1Cl)C(=O)c1cccn1C	.	.	.	.	.
OCC1(Cc2ccccc2)CCN(Cc2cnc(-c3ccc(Cl)cc3)nc2)CC1	.	?	.	23.1µM	.
CCOC(=O)c1cc(-c2ccc(C)cc2)n(CC(=O)Nc2ccc(OC)cc2OC)c1C	/	23µM	/	?	.
COc1ccc(C(=O)/C=C/c2ccc(OC)cc2OC)c(O)c1	0.79µM	?	.	?	.
CC(=O)NC(c1ccc(F)c(F)c1)c1nc(-c2ccc(F)c(Cl)c2)cs1 (stereo unspecified)	/	?	/	.	/
O=C(NC1CC1)c1ccc2c(c1)C1C3CCC(C3)C1C(c1ccccc1)N2 (stereo unspecified)	.	?	.	26µM	.
C[C@@H]1CCCCO[C@H](CN(C)C(=O)Nc2cccc3ccccc23)[C@@H](C)CN([C@H](C)CO)C(=O)c2cc(NC(=O)c3ccccc3)ccc2O1	/	4.6µM	/	3.7µM	/
O=[N+]([O-])c1ccc(O)c(/C=N/NC2=NS(=O)(=O)c3ccccc32)c1	1.26µM	4.11µM	1.26µM	0.517µM	.
Cc1nc(N2CCCC2)c2c(C(=O)Nc3ccc(Br)cc3F)c(C)oc2n1	/	?	/	?	.
O=C(CCC(=O)N1CCSc2ccccc21)Nc1cccc(F)c1	.	?	.	?	/
COc1cccc(CNC(=O)C2CCN(S(=O)(=O)c3c(C)noc3/C=C/c3cccs3)CC2)c1	/	?	/	23.1µM	.
O=C(NCCc1ccccc1F)C1CC(=O)N(c2ccccc2)C1 (stereo unspecified)	.	.	.	.	.
CCc1cc2c(NCC3CCCO3)nc(C)nc2s1 (stereo unspecified)	.	13µM	.	?	.
COc1ccc(NC(=O)C(=O)Nc2ccc3nc4n(c(=O)c3c2)CCCCC4)c(OC)c1	/	.	/	.	.
O=C(CN(C1CCCCC1)S(=O)(=O)c1ccc(F)cc1)NCCCO	.	.	.	.	.
CC(C)OCCCNC(=O)c1c2c(nc3ccccc13)C(=O)N(C1CCCCC1)C2	/	.	/	.	.
COC(=O)N1C(=O)[C@@](CC(C)C)(c2ccccc2)N1C(=O)OC	?	/	.	/	/
CN(C)c1ccc(C(C(=O)NC2CCCCC2)N(Cc2ccco2)C(=O)c2snc(C(N)=O)c2N)cc1 (stereo unspecified)	.	?	.	9.2µM	.
COc1ccc(-c2nc(CS(=O)CC(=O)NCCc3ccccc3)c(C)o2)cc1OC (stereo unspecified)	/	?	/	?	.
O=C(NCC(c1ccc2c(c1)OCO2)N1CCN(c2ccccc2)CC1)c1ccccc1 (stereo unspecified)	/	13µM	/	10µM	.
CCOC(=O)N1CCN(C(=O)CCS(=O)(=O)c2ccc3c(c2)CC(C)N3C(=O)CC)CC1 (stereo unspecified)	.	?	.	?	.
O=C(CCS(=O)(=O)Cc1ccccc1)Nc1nnc(C(F)(F)F)s1	?	?	.	?	.[0.0935 µM]
Cc1noc(C)c1S(=O)(=O)N1CCC(C(=O)NC2CCN(Cc3ccccc3)CC2)CC1	.	?	.	11µM	.
COc1ccc2ccc(O)c(CN3CCN(S(=O)(=O)c4cccc(C(F)(F)F)c4)CC3)c2c1	/	?	/	.	.
SMILES	RORgamma inh	TDP1 cell CPT	VP16 counter	TDP1 cell noCPT	TDP1 block
O=C(NCC(c1ccc2c(c1)OCO2)N1CCN(c2ccc(F)cc2)CC1)c1cccc([N+](=O)[O-])c1 (stereo unspecified)	/	6.5µM	/	6.5µM	.
Cc1ccc(NC(=O)CN(C)Cc2nc3ccccc3c(=O)[nH]2)c(Br)c1	11.2µM	.	?	20.6µM	.
Cc1cccc(CN2C(=O)N/C(=C/c3ccc(C)s3)C2=O)c1	.	21µM	.	16µM	.
COc1ccc(N2C(=O)CSC23C(=O)N(CC(=O)NCCc2ccccc2)c2ccccc23)cc1 (stereo unspecified)	/	16µM	/	?	.
O=S(=O)(c1ccc(Cl)s1)N1CCN(C/C=C/c2ccccc2)CC1	?	16µM	.	?	.
COc1ccc(C(=O)CCN(C)C)c2ccccc12	/	1.3µM	/	2.8µM	/
COc1ccc(Nc2nnc(-c3ccc(C)cc3)c3ccccc23)cc1C(=O)N1CCCCC1	.	?	.	?	.
Cc1ccc(S(=O)(=O)CCC(=O)Nc2nnc(-c3ccco3)o2)cc1	/	?	/	?	.
COc1ccc(C2C3=C(CC(C)(C)CC3=O)Nc3nc(C)nn32)cc1OC (stereo unspecified)	.	.	.	.	.
CCOC(=O)c1c(C)[nH]c(C(=O)COC(=O)c2[nH]c(C)c(C(C)=O)c2C)c1C	.	4.61µM	.	5.17µM	.
COc1ccc2c(C)c(CC(=O)NCc3ccc(C)cc3)c(=O)oc2c1OC	/	.	/	.	.
CCc1ccc(-n2c(C)nc3cc(C(=O)NCCc4ccccc4)ccc32)cc1	/	20.6µM	/	?	.
O=C(NC1CCCC1)c1ccc2c(c1)N(Cc1ccccc1)CCS2	.	?	.	18.4µM	.
COc1ccc2[nH]c(=O)c(CN(Cc3ccco3)Cc3nnnn3Cc3ccccc3)cc2c1	.	21µM	.	16µM	.
CCC1CN(C(=O)N2CCC(C(=O)NCCCc3ccccc3)CC2)c2ccccc2O1 (stereo unspecified)	/	16µM	/	?	.
COc1ccc(N2CCN(C(=O)CSc3nc(-c4ccc(C(C)C)cc4)no3)CC2)cc1	/	18.4µM	/	11.6µM	.
C[N+]1(C)CCC[C@@H](OC(=O)C(O)(c2ccccc2)c2ccccc2)C1	.[2.98 µM]	/	.	/	.
Cc1ccc(-n2nc3c(=O)n(CCCC(=O)NCc4ccccc4Cl)nc(C)c3c2C)cc1	.	?	.	18µM	.
CCCOc1ccc2nc(C)c(CCC)c(SC(=N)N)c2c1	.	.	.	?	.
COc1ccc(C(=O)Nc2ccc3ncccc3c2)cc1	?	5.8µM	?	?	/
Cc1ccc(/C=C/C(=O)O)cc1S(=O)(=O)NCc1ccco1	.	.	.	.	.
COc1cccc2c1O/C(=N\O)C(C(=O)Nc1ccc(C)cc1)C2 (stereo unspecified)	.	5.8µM	.	5.2µM	/
O=C(CCCn1c(=S)[nH]c2ccc(Br)cc2c1=O)N1CCN(c2ccccn2)CC1	7.08µM	?	?	?	.

Source: PubChem
